The source made the active and inactive calls. Unless noted, the rule behind the calls is not given here.
Key:
[1] = compound effects on lung adenocarcinoma cell viability – A549, calcein-AM fluorescence, 48 h, basal, profiling panel (AID 1162); settings: higher = more signal; note: test concentration not given here
[2] = compound effects on differentiated 3T3-L1 adipocyte viability – cell-based, 3T3-L1 adipocytes, calcein-AM fluorescence, 48 h, basal, profiling panel (AID 1163); settings: 3T3-L1 adipocytes viability, higher = more signal; note: test concentration not given here
[3] = compound effects on hepatocellular carcinoma cell viability – HepG2, calcein-AM fluorescence, 48 h, basal, profiling panel (AID 1164); settings: higher = more signal; note: test concentration not given here
[4] = compound effects on multiple myeloma cell viability – MM1S, calcein-AM fluorescence, 48 h, basal, profiling panel (AID 1165); settings: higher = more signal;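 note: viability of MM1S multiple myeloma cells under basal unstimulated conditions; test concentration not given here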
[5] = calcein-AM signal in unstimulated myeloma cells – cell-based, calcein-AM fluorescence, 48 h, PK04 Diversity Set, profiling panel (AID 1166); settings: RPMI8226 myeloma viability, higher = more signal;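 note: cells grown under basal conditions without added stimulus; test concentration not given here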
[6] = JC-1 mitochondrial signal, unstimulated HepG2 cells – cell-based, JC-1 fluorescence, 24 h, 100 nL compound, profiling panel (AID 1167); settings: HepG2 mitochondrial potential, higher = more signal; note: test concentration not given here
[7] = JC-1 mitochondrial signal, unstimulated adipocytes – cell-based, JC-1 fluorescence, 3T3-L1 adipocytes, 24 h, 100 nL compound, profiling panel (AID 1168); settings: JC-1 mitochondrial fluorescence, higher = more signal, called active from +8 up or from −8 down; note: test concentration not given here
[8] = JC-1 mitochondrial signal, unstimulated myeloma cells – cell-based, JC-1 fluorescence, RPMI8226, 24 h, 100 nL compound, profiling panel (AID 1169); settings: JC-1 mitochondrial potential fluorescence, higher = more signal; note: test concentration not given here
[9] = JC-1 mitochondrial signal, unstimulated MM1S myeloma – cell-based, JC-1 fluorescence, 24 h, 100 nL compound, profiling panel (AID 1170); settings: MM1S mitochondrial potential, higher = more signal; note: test concentration not given here
[10] = resazurin metabolic signal in A549 cells – cell-based, resazurin fluorescence, 24 h, PK04 Diversity Set, profiling panel (AID 1171); settings: A549 viability, higher = more signal, called active from +8 up or from −8 down; note: test concentration not given here
[11] = resazurin metabolic signal in HepG2 cells – cell-based, resazurin fluorescence, 24 h, PK04 Diversity Set, profiling panel (AID 1172); settings: HepG2 viability, higher = more signal; note: test concentration not given here
[12] = budding yeast growth changes without added modifier – OD600, strain BY4716, 24 h, basal condition, primary screen (AID 1173); settings: S. cerevisiae BY4716 growth, OD600, 24 h; higher = more signal, called active from +8 up or from −8 down
[13] = viability profiling in MM1S myeloma cells – cell-based, resazurin fluorescence, basal, 24 h, PK04 Diversity Set, profiling panel (AID 1174); settings: higher = more signal, called active from +8 up or from −8 down; note: test concentration not given here
[14] = target: Dihydroorotate dehydrogenase (quinone), mitochondrial (Plasmodium falciparum (isolate 3D7)) (UniProt Q08210); test: inhibition of P. falciparum DHODH – biochemical, C-terminal His tag, absorbance 600 nm, primary screen (AID 1175); settings: PfDHODH enzyme, DCIP absorbance 600 nm; higher = more signal, called active from +8 up or from −8 down;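 note: recombinant parasite enzyme with a five histidine tag at its C terminus; test concentration not given here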
Sequence of Dihydroorotate dehydrogenase (quinone), mitochondrial (Plasmodium falciparum (isolate 3D7)) (Q08210 whole entry, looked up): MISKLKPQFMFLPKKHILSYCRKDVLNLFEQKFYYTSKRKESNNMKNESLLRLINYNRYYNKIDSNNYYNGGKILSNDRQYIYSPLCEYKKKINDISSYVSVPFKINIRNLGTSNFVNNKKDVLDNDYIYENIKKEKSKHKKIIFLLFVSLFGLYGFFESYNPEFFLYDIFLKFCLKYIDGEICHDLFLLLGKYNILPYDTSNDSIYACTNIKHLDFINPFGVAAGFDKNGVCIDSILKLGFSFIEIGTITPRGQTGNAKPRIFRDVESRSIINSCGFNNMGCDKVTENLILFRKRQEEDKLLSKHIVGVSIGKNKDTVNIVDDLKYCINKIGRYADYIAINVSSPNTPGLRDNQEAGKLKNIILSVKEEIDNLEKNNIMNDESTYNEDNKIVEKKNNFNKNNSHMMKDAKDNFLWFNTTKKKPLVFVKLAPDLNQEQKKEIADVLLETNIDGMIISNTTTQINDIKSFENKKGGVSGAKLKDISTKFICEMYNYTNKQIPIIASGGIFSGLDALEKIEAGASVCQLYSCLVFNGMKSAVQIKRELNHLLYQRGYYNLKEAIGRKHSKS

[15] = inhibition of PAO1 biofilm formation – strain PAO1, LB-PBS medium, absorbance 600 nm, primary screen (AID 1176); note: test concentration not given here; settings: P. aeruginosa PAO1 growth/biofilm, A600, 12 h; higher = more signal
[16] = growth modulation of vineyard yeast isolate – strain RM11-1a, OD600, basal, 24 h, primary screen (AID 1177);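 note: cultures grown under basal conditions with no added stressor; test concentration not given here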; settings: S. cerevisiae RM11-1a growth, OD600, 24 h; higher = more signal, called active from +8 up or from −8 down
[17] = growth of efflux-deficient E. coli DRC39 – strain DRC39, OD650, 24 h, E. coli filamentation inducers, primary screen (AID 1178);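 note: growth measured as culture turbidity by optical density at 650 nm; test concentration not given here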; settings: E. coli DRC39 acrAB, higher = more signal, called active from +8 up or from −8 down
[18] = growth of efflux-deficient E. coli DRC39 – strain DRC39, OD650, 48 h, E. coli filamentation inducers, primary screen (AID 1179);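 note: screen aims at cell division blockers that make cells filament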; settings: E. coli DRC39 delta-acrAB growth, higher = more signal, called active from +8 up or from −8 down
[19] = viability profiling in RPMI8226 myeloma cells – cell-based, resazurin fluorescence, basal, 24 h, PK04 Diversity Set, profiling panel (AID 1180); settings: higher = more signal;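 note: RPMI8826 multiple myeloma cell line at 5000 cells per well; test concentration not given here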
[20] = target: E3 ubiquitin-protein ligase XIAP (Homo sapiens) (UniProt P98170); test: small molecules binding XIAP protein – biophysical, small-molecule microarray, fluorescence 635 nm, primary screen (AID 1181); settings: higher = more signal;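 note: score merges 667 nm emission and signal to noise over triplicate slides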
Sequence of E3 ubiquitin-protein ligase XIAP (Homo sapiens) (P98170 whole entry, looked up): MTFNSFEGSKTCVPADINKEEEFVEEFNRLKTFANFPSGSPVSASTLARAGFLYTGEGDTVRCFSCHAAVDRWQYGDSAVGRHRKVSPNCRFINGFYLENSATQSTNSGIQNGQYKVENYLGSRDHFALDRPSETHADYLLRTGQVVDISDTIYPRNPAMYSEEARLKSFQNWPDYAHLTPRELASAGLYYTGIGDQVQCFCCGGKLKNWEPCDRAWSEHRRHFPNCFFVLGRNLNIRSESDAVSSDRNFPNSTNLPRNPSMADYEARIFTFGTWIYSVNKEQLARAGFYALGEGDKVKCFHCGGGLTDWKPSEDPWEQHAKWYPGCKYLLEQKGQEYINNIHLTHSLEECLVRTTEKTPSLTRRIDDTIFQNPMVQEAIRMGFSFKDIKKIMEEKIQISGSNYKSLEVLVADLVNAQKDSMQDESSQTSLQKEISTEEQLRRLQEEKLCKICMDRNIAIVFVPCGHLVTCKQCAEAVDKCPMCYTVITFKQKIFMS

| Structure (SMILES) | z-score [1] | z-score [2] | z-score [3] | z-score [4] | z-score [5] | z-score [6] | z-score [7] | z-score [8] | z-score [9] | z-score [10] | z-score [11] | z-score [12] | z-score [13] | composite z-score [14] | z-score [15] | z-score [16] | z-score [17] | z-score [18] | z-score [19] | composite z-score [20] |
| --- | --- | --- | --- | --- | --- | --- | --- | --- | --- | --- | --- | --- | --- | --- | --- | --- | --- | --- | --- | --- |
| C=CCN1C(=O)[C@]2(O[C@H](CCO)[C@@H]([Si](C)(C)c3ccc(OC)cc3)[C@@H]2C)c2cc(NC(=O)[C@H](C)O)ccc21 | -1.18 | 0.449 | -1.92 | -2.85 | -4.33 | -1.55 | -0.612 (inactive) | -1.03 | -0.061 | -0.848 (inactive) | -0.646 | -0.151 (inactive) | -1.43 (inactive) | 0.235 (inactive) | 0.0943 (inactive) | 2.79 (inactive) | -0.483 (inactive) | -0.955 (inactive) | -2.8 | 0.0223 |
| CCOC(=O)C1=CCC(C(C)(C)C)N(S(=O)(=O)c2ccc(C)cc2)C1 (stereo not given) | -0.723 | -0.194 | -0.157 | -2.31 | -1.28 | -1 | 0.161 (inactive) | -0.1 | -0.562 | 0.613 (inactive) | -0.462 | 0.586 (inactive) | -0.0359 (inactive) | 0.406 (inactive) | -0.321 (inactive) | 1.29 (inactive) | -0.021 (inactive) | -0.52 (inactive) | -0.719 | -0.0476 |
| COCCCNC(=O)[C@@]1(c2ccc([N+](=O)[O-])cc2)CC(=O)N(CC23CC4CC(CC(C4)C2)C3)[C@@H]1c1ccc(CO)cc1 | -0.995 | 0.109 | 0.198 | -1.93 | -2.42 | 0.461 | -0.381 (inactive) | 0.0554 | -0.784 | -0.968 (inactive) | -1.04 | -0.67 (inactive) | -1.62 (inactive) | 0.431 (inactive) | 0.981 (inactive) | -0.24 (inactive) | 0.788 (inactive) | 0.351 (inactive) | -1.96 | 0.0374 |
| C[N+](C)(C)CCCCCCNC(=O)[C@H]1C[C@H]2C(=O)N3CCC[C@H]3C(=O)N2[C@H]1c1ccc(O)cc1 | -0.827 | 0.262 | -1.14 | 0.327 | 0 | -1.4 | 0.435 (inactive) | -0.655 | -0.439 | 0.194 (inactive) | 0.202 | -0.652 (inactive) | 0.488 (inactive) | -2.18 (inactive) | 2.48 (inactive) | -0.201 (inactive) | -0.834 (inactive) | -1.15 (inactive) | -0.603 | 0.127 |
| COC(=O)C(CC#Cc1ccc2c(c1)[C@]1(C(=O)N2)[C@H](c2ccc(OCCO)cc2)N2[C@H](c3ccccc3)[C@H](c3ccccc3)OC(=O)[C@H]2[C@@H]1C(=O)NC[C@H](O)c1ccccc1)C(=O)OC | 0.876 | 1.04 | 1.31 | -1.67 | -1.2 | -1.13 | 0.833 (inactive) | -1.29 | -1.35 | 0.795 (inactive) | 0.722 | 1.51 (inactive) | 0.343 (inactive) | 0.676 (inactive) | 1.05 (inactive) | 3.39 (inactive) | 0.602 (inactive) | 0.869 (inactive) | -0.47 | 0.104 |
| CC(C)c1ccc(NN2C(C(O)c3c(F)cccc3Cl)C=CC3C(=O)N(c4ccccc4)C(=O)C32)cc1 (stereo not given) | -0.755 | 0.205 | -0.314 | -0.414 | -1.32 | -2.03 | -2.25 (inactive) | -0.738 | 0.584 | -1.71 (inactive) | -1.59 | -0.134 (inactive) | -1.35 (inactive) | 1.36 (inactive) | 0.807 (inactive) | 1.5 (inactive) | -0.576 (inactive) | -0.895 (inactive) | -1.42 | -0.132 |
| Cc1ccc(S[C@]2(C(=O)NCC(C)C)CC(=O)N(Cc3ccccc3)[C@@H]2c2ccc(CO)cc2I)cc1 | 0.715 | 0.752 | 0.38 | -2.1 | -2.73 | -0.329 | -1.23 (inactive) | -0.813 | -0.528 | 0.999 (inactive) | -0.629 | -1.51 (inactive) | -1.73 (inactive) | 0.47 (inactive) | 0.282 (inactive) | 0.341 (inactive) | -0.0655 (inactive) | -0.553 (inactive) | -1.89 | 0.0583 |

Reference: PubChem BioAssay
